Shown are actives, neighbours in structure and some others; about 3.2% of the full set was active somewhere.
NTR1 agonist: activates human neurotensin receptor 1. P30989. AID 493036. NTR1-U2OS beta-arrestin-GFP spot imaging, agonist mode. 330,000 compounds, 0.17% hits. activation, % at 20 µM;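 active = activation at or above 40% of the spot to cytoplasm intensity ratio, with at least 20 cells analyzed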;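 also: 0% = DMSO without peptide and 100% = 100 nM NTR1 peptide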
APOBEC3G inh: APOBEC3G (human) deaminase inhibition; Q9HC16; recombinant A3G, ssDNA deamination FAM/TAMRA fluorescence; inhibition, % at 20 µM; 330,000 compounds, 0.28% hits;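 active = inhibition of at least 40% at 20 µM, with no more than 30% in the related APOBEC3A deaminase screen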;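 also: plate controls were DMSO wells with A3G for no effect and wells lacking A3G enzyme for full effect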
Target sequence (Q9HC16 whole entry, looked up): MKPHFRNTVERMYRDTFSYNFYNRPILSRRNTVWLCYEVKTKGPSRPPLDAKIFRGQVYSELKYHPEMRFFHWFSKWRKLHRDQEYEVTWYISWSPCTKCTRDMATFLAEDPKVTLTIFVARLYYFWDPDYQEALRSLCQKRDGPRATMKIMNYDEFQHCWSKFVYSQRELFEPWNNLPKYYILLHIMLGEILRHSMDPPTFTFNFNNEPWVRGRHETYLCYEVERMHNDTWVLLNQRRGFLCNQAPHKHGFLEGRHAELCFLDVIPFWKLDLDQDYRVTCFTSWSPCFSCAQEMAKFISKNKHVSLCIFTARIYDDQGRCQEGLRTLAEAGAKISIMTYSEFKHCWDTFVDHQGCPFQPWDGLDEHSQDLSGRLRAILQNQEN
AHR activator: activates the human aryl hydrocarbon receptor | AHR-responsive luciferase reporter cells, luminescence | P35869 | 320,000 compounds, 2.5% hits | activation, % at 5 µM | AID 2796; in the data active = activation above about 47%;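 also: 0% = vehicle wells and 100% = reference agonist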
APOBEC3A inh: inhibitors of human APOBEC3A DNA deaminase. 330,000 compounds, 0.41% hits. inhibition, % at 20 µM. AID 493011. P31941. recombinant A3A, FAM/TAMRA ssDNA deamination fluorescence;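 active = at least 40% inhibition at 20 µM here, with at most 30% in a related deaminase screen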;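 also: plate controls were A3A with DMSO for no effect and wells lacking A3A enzyme for full effect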
Target sequence (P31941 whole entry, looked up): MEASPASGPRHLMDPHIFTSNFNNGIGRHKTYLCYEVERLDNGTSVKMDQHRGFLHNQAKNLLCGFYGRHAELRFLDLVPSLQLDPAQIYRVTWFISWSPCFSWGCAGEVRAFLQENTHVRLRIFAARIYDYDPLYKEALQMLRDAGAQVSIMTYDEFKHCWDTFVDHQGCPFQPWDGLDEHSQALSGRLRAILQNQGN
Starred values were filed as active, the others as inactive; . = not tested or not shown.

SMILES	NTR1 agonist	APOBEC3G inh	AHR activator	APOBEC3A inh
Cc1ccc(O)c(-c2cc(C(=O)Nc3cccnc3)[nH]n2)c1	1	-6	60*	1
CCN1N=C(c2ccccc2)Cn2c1nc1ccccc12	2	0	67*	1
CCOc1ccccc1NC(=O)Nc1ccc2c(c1)CCC2	2	-2	78*	3
O=S(=O)(c1ccc(NC(=S)Nc2ccc3c(c2)OCO3)cc1)N1CCOCC1	0	-1	74*	-1
Cc1ccc(Cl)c2sc(NC(=O)C3CC3)nc12	3	0	49*	0
COc1ccc(Nc2ncnc3ccc(C)cc23)cc1	-2	1	55*	-2
Oc1ccc2ccccc2c1/C=N/n1cnnc1	-1	-2	30	-3
CCC(=O)N/C(N)=N/c1nc(C)c2cc(C)c(C)cc2n1	3	0	50*	3
O=C(O)/C=C/c1ccc(-n2ccnc2)cc1	2	-1	-2	-1
COc1ccccc1NC(=O)CSc1nnc2ccc(-c3cccnc3)nn12	2	-4	58*	-1
Cc1cc(C)n2nc(-c3sccc3-n3c(C)ccc3C)cc2n1	4	-2	52*	-7
C#CCNC(=O)C1=C[C@@H](c2cn(C(C)=O)c3ccccc23)C[C@@H](OCc2ccc(CO)cc2)O1	1	-3	47*	0
CC(C)CNC(=O)c1oc2ccccc2c1COc1ccccc1	-2	-4	6	2
Oc1c(Cl)cc(Cl)cc1/C=C/c1ccc2cccc(O)c2n1	3	-30	51*	-19
CCn1c2ccccc2c2cc([N+](=O)[O-])ccc21	1	-6	3	-3
Fc1ccc(NC(=S)N2CCc3ccccc32)cc1	2	-5	.	-8
Cc1cc2nn(-c3cccc4ccccc34)nc2cc1NC(=O)c1cccs1	5	1	57*	4
Cc1nc(N/N=C\c2ccc3c(c2)OCO3)sc1C	2	-5	75*	-1
COc1c(-c2ccc([N+](=O)[O-])cc2[N+](=O)[O-])c(=O)n(C)c(=O)n1C	3	-5	6	0
CN1c2ccsc2/C(=N/Nc2ccc(F)cc2)CS1(=O)=O	8	-4	65*	-2
COc1ccc2c(c1)O/C(=C\c1ccco1)C2=O	1	5	2	5
Cc1c(OC(C)C(=O)NCc2ccncc2)ccc2c3c(c(=O)oc12)CCCC3 (stereo not drawn)	0	0	-5	1
CCOC(=O)c1c(C)[nH]c(C)c1S(=O)(=O)N(C)CC(=O)Nc1ccc(C)cn1	0	4	6	-2
O=[N+]([O-])c1ccc(Nc2nc(N/N=C\c3ccc4c(c3)OCO4)nc(N3CCCCC3)n2)cc1	4	-2	71*	0
Cc1ccc(C2NC(=O)c3c(sc(C)c3C)N2)c(O)c1 (stereo not drawn)	0	-4	49*	-4
SMILES	NTR1 agonist	APOBEC3G inh	AHR activator	APOBEC3A inh
Cc1cc(C)c(S(=O)(=O)Nc2cccc(/C=C/C(=O)O)c2)c(C)c1	1	-9	-4	-6
O=C(COC(=O)c1ccccc1[N+](=O)[O-])Nc1nnc(-c2ccccc2)o1	1	-8	-2	-1
CCOc1ccc(S(=O)(=O)NCCC(=O)N(C)CC(=O)Nc2ccc(N3CCOCC3)cc2)cc1	-1	-14	1	-5
Cc1ccc2[nH]c3c(=O)n(N)c(C)nc3c2c1	3	-2	48*	-3
CN(CCN(C)C(=O)c1[nH]cnc1C(=O)Nc1ccccc1)C(=O)c1[nH]cnc1C(=O)Nc1ccccc1	-1	-6	47*	-5
O=C(Nc1ccc(Cl)cc1)Nc1ccccn1	1	-2	50*	-3
CN(C)S(=O)(=O)c1ccc(C(=O)NCCC(=O)N2CCCC2)cc1	0	-5	5	-5
CCCc1nc2ccccc2c(=O)n1/N=C/c1ccccc1O	2	-4	-1	0
O=C(Nc1cccc(Cl)c1)c1nc[nH]c1C(=O)NCCCNC(=O)c1[nH]cnc1C(=O)Nc1cccc(Cl)c1	2	-7	34	-5
CC(C)(C)C(=O)Nc1cccc(-c2nc3ccccc3[nH]2)c1	1	-3	61*	-2
Cc1ccc2nc(/C(C#N)=C/c3ccc(O)c(O)c3)[nH]c2c1	0	-18	62*	-12
NC(=O)C1CCN(C(=O)CCC(=O)N2CCOc3ccc(Cl)cc32)CC1	-1	6	1	-2
Cc1cc(NC(=O)c2c([N+](=O)[O-])c(C)nn2C)no1	0	-5	70*	-5
Cc1ccc(NC(=O)c2ccc(Cl)c(S(=O)(=O)NCC3CCCO3)c2)c(O)c1 (stereo not drawn)	3	-6	62*	-4
CC(=O)Nc1c2c3c(cccc3n(C)c1=O)C(=O)c1ccccc1-2	-2	-3	8	1
Clc1cccc(CSc2nnc(-c3c[nH]c4ccccc34)o2)c1	17	-12	52*	-3
c1ccc2nc(-c3nc4ccccc4o3)ccc2c1	2	6	90*	3
CCC(O)c1cc2c(cc1NC(=O)c1ccc(C)cc1)OCCO2 (stereo not drawn)	0	16	63*	-2
CCCc1nc2cc3c(cc2[nH]1)n(C)c(=O)n3C	0	-6	75*	-8
CCn1c(=O)ccc2cc([N+](=O)[O-])ccc21	0	-8	-2	-2
COc1ccc(C(C)NCCC(c2ccc(OC(C)C)cc2)c2ccccc2OC)cc1 (stereo not drawn)	68*	-9	.	-2
COc1ccc(OC)c(NC(=O)Nc2ccc(O)c3ccccc23)c1	2	2	49*	-4
N#C/C(=C/c1ccc(F)cc1)c1nnc(NC(=O)c2ccccc2)s1	2	3	3	7
CCc1cc(=S)n2c([nH]c3ccccc32)c1C#N	4	-5	22	-4
O=C(Cn1cnc2ccccc2c1=O)Nc1ccc(S(=O)(=O)N2CCCC2)cc1	-1	1	2	24
SMILES	NTR1 agonist	APOBEC3G inh	AHR activator	APOBEC3A inh
O=C(Nc1ccc(NS(=O)(=O)c2ccccc2)cc1)c1cccnc1	1	-3	8	0
CCC(=O)N(c1nnc(SCC(=O)NN2C(=O)NC3(CCCCC3)C2=O)s1)C1CC1	0	-6	2	-4
C=CCn1c(SCc2nc3ccccc3c(=O)[nH]2)nc2ccccc2c1=O	-1	-4	60*	0
CCCCn1c(-c2cccs2)nc2oc3ccccc3c(=O)c2c1=O	2	-9	2	-11
CCOc1ccc(NC(=O)N2CCC(c3nc4ccccc4[nH]3)CC2)cc1	-1	-1	0	1
O=C(c1ccccc1-c1nc(-c2ccc(F)cc2)no1)N1CCCC1	-1	-7	50*	0
CCOc1ccc(C(=O)CCC(=O)NCC(=O)Nc2c(C)cccc2C)cc1	0	-9	2	0
Cc1ccc(Sc2cnn(-c3ccccc3)c(=O)c2Cl)cc1	12	2	61*	1
Cc1ccc(C(=O)CSc2nnc(-c3c[nH]c4ccccc34)o2)cc1	5	-4	7	-3
O=c1c(/C=N/N2CCOCC2)c(C(F)(F)F)[nH]n1-c1ccccc1	2	-5	2	-5
O=C(N/N=C\c1cccc(Cl)c1)c1ccc(Cn2cc(Br)c([N+](=O)[O-])n2)o1	1	-12	28	-11
CN(CCC#N)C(=S)Nc1ccc(S(=O)(=O)N2CCOCC2)cc1	1	4	1	-5
CC1(C)Cc2c(sc(NC(=O)C(=O)N3CCOCC3)c2C(N)=O)CO1	0	13	2	0

Compound activity from PubChem.
